Sampled rows, rich in hits. Any-hit rate of the full collection: about 14%.
USP28 inh – blocks human USP28 ubiquitin-rhodamine cleavage | hit rate 3% among 47,000 | AID 1645857 | inhibition, % at 25 µM | purified USP28, Ub-rhodamine cleavage fluorescence, 30 min
USP30 block – human USP30 deubiquitinase inhibition. Q70CQ3. purified USP30, Ub-rhodamine cleavage fluorescence. inhibition, % at 25 µM. hit rate 5.3% among 47,000. AID 1645860
USP8 inh – human USP8 deubiquitinase inhibition; purified USP8, Ub-rhodamine cleavage fluorescence, 30 min; inhibition, % at 20 µM; hit rate 4.2% among 47,000
USP17 block – blocks human USP17 ubiquitin-rhodamine cleavage. A8MUK1. inhibition, % at 50 µM. AID 1645855. hit rate 6.5% among 47,000. purified USP17, Ub-rhodamine cleavage fluorescence, 3 h
USP10 block – blocks human USP10 ubiquitin-rhodamine cleavage | purified USP10, Ub-rhodamine fluorescence, 60 min | inhibition, % at 20 µM | hit rate 1.1% among 47,000 | AID 1645856
A number is an active result; . = inactive; / = no result shown. No stated cut-off is given here; in the data, active means inhibition above about 30%; inactive means the rest.

SMILES	USP28 inh	USP30 block	USP8 inh	USP17 block	USP10 block
CCOCCn1ccc2c(OCC(=O)Nc3ccc4c(c3)OCCO4)cccc2c1=O	44	84	.	66	.
Cc1cccc(NC(=O)c2ccc(CNC(=O)c3ccccc3)o2)c1C	.	.	.	.	.
CCOC(=O)CSc1cc(CS(=O)c2ccc(Cl)cc2)nc(-c2ccccc2)n1 (centres undefined)	.	41	.	.	.
Cc1ccc(S(=O)(=O)c2c[nH]c3cc(F)ccc3c2=O)cc1F	.	.	69	.	.
O=C(NCc1ccc2c(c1)OCO2)c1c(O)c2cnn(Cc3ccccc3)c2[nH]c1=O	.	.	57.4	.	.
Cc1ccc(-c2onc3ccc(C(=O)NCc4ccccc4)cc23)cc1	.	.	.	.	.
O=C(c1cnn2ccccc12)N1CCN(S(=O)(=O)/C=C/c2ccccc2)CC1	.	33	.	.	.
Cc1cc(=O)n(CC(=O)NCC2CCCO2)c2c1c(C)nn2-c1ccccc1 (centres undefined)	.	.	.	.	.
O=C(Cn1cnc(-c2noc(-c3ccc(F)cc3)n2)c1)NC1CCCCC1	.	.	52	.	.
CCn1cnc2cc(-c3noc(CSc4nccc(C)n4)n3)ccc21	.	.	.	.	.
Fc1ccc(Cn2c(C3CCCO3)nc3ccccc32)cc1 (centres undefined)	.	.	.	.	.
C/C=C\C1=CC(=O)[C@]23C[C@H]2[C@]2(C)CO[C@@]1(O)[C@@]3(O)O2	.	.	.	52	.
O=C(NCCCc1nc2ccccc2n1Cc1c(Cl)cccc1Cl)c1ccco1	47	.	.	74	.
CC1=C(C(=O)Nc2ccccc2)C(c2cccc(OCc3ccc(F)cc3)c2)n2ncnc2N1 (centres undefined)	.	.	.	.	.
CN(C)c1cccc(C(=O)N2CCCn3nc(-c4ccncc4)cc3C2)c1	.	.	.	.	.
COc1nc(OC)nc(N2CCC(NC(=O)C(Cc3ccccc3F)NC(C)=O)CC2)n1 (centres undefined)	.	42	.	.	.
COc1cccc(CNC(=O)C2Oc3ccccc3NC2=O)c1 (centres undefined)	.	.	.	.	.
Cc1cccc2nc(C(=O)N3CC(C(=O)N4CCOCC4)Oc4ccccc43)cn12 (centres undefined)	.	.	.	.	.
CC(C)COc1ccc(C(=O)N/C(=C/c2ccc3c(c2)OCO3)C(=O)O)cc1	.	37	.	/	.
COc1ccc(-c2cn3c(-c4ccccc4)c(-c4ccccc4)nc3n2-c2ccccc2)cc1	.	37	80	48	.
Cc1ccc2nc(N3CCN(C(=O)Cc4ccccc4)CC3)sc2c1	.	.	.	.	.
CCOC(=O)N1CCN(Cc2nnnn2-c2cccc(F)c2)CC1	.	34	.	.	.
O=C(Nc1ccc(Cl)cc1)c1nc(-n2cnnc2)ccc1Cl	.	.	.	36	.
Cc1cccc(NC(=O)CSc2nnc(CNc3ccc(Cl)cc3)n2C)c1C	.	.	44	.	.
CCCn1nc(-c2ccccc2)c2nc3ccccc3nc21	.	.	.	.	.
SMILES	USP28 inh	USP30 block	USP8 inh	USP17 block	USP10 block
Cc1ccc(OCC(=O)Nc2ccc3c(c2)CCC(=O)N3Cc2ccccc2)cc1	.	.	.	.	.
CC1CCCC(C)N1CCCNC(=O)c1ccc2c(c1)NC(=O)C1CCCN21 (centres undefined)	.	.	.	.	.
CCOc1ccc(NS(=O)(=O)c2cc(C(=O)N(C)C3CCN(C)CC3)ccc2C)cc1	.	.	.	.	.
Cc1cccc(C(=O)NC(Cc2ccccc2)c2nc3ccccc3n2C)c1 (centres undefined)	.	44.5	.	/	.
Cc1ccccc1N(CC(=O)NCc1ccc2c(c1)OCO2)C(=O)c1ccc2c(c1)OCCO2	.	.	.	.	.
Cc1ccc(NC(=O)c2ccc(C)c(C)c2)cc1C	40	.	.	.	.
COc1ccc(CCNC(=O)c2cc(S(=O)(=O)N3CCOCC3)ccc2F)cc1OC	.	.	.	.	.
O=C(Nc1ccccc1-c1nc(-c2ccccn2)no1)c1ccc(Cl)cc1	.	.	.	35.1	.
CC(=O)NCCC(=O)N(c1ccc(Oc2ccccc2)cc1)c1nc2ccccc2s1	.	.	.	.	.

Screening data: PubChem BioAssay, Buhrlage Lab, Dana-Farber Cancer Institute and Novartis Institutes for BioMedical Research (Cambridge, Mass)
